Experimental data: PubChem BioAssay AID1845227 (National Center for Advancing Translational Sciences (NCATS), 2023)
Records with an inconclusive call do not appear. Calls of active or inactive are those of the source. The call rests on the fitted dose curve; in most records, active means well fitted inhibition curve with a large enough effect; inconclusive means small, poorly fitted or top-dose-only effect; inactive means no such curve, though single readings can be large or run the other way.

Biological target: Luciferin 4-monooxygenase (Photinus pyralis) (UniProt P08659)
Assay: Confirmatory firefly luciferase (FLuc) qHTS assay for identification of artifact compounds;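 on activity change, negative = inhibition: 0% = DMSO and -100% = no enzyme control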
Conditions: purified FLuc enzyme, luminescence, 5 min; series mostly up to 38.9 µM; activity change, negative = inhibition: at the top concentration
Method in brief: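 Purified Photinus pyralis luciferase (10 nM) with D-luciferin and ATP each 10 uM, pH 7.6 Tris-acetate; compounds preincubated 15 min with substrate, 5 min after enzyme; luminescence normalized to no-enzyme and DMSO, 4-parameter Hill fit.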
Potency means the concentration at half of the fitted maximal effect.

Activity change, negative = inhibition, inactive:
CCC(=O)N1CCCc2cc(S(=O)(=O)N3CCC(C(=O)Nc4ccccc4CC)CC3)ccc21 3.23%, CCOC(=O)c1c(C)[nH]c(C)c1S(=O)(=O)N1CCC(C(=O)N2CCN(c3ccccc3)CC2)CC1 1.27%, CC(C)c1ccc(Cn2c(COc3ccccc3)nc3ccccc32)cc1 -14.1%, CC(NC(=O)CSc1nc(-c2ccccc2F)nc2cc(=O)[nH]n12)c1nc2ccccc2n1C (stereo not given) -1.81%, COc1cc(C2C(C(=O)Nc3ccc(Cl)cc3)=C(C)Nc3nc(SC)nn32)cc(OC)c1OC (stereo not given) -10.6%, CCOc1ccccc1NC(=O)N(Cc1ccc(C)o1)C1CCN(C(C)=O)CC1 8.24%, Cc1cccc(CSc2nc3cc(C(=O)NC4CCCC4)ccc3c(=O)n2Cc2ccccc2)c1 5.47%, Cc1ccc(Nc2c(-c3ccc(C)cc3)nc3c(C)cccn23)cc1 -2.92%, O=C(Nc1nnc(-c2ccncc2)s1)Nc1cccc2ccccc12 11.8%, COc1ccc(-c2cc(C(=O)Nc3cc(C(F)(F)F)ccc3Cl)no2)cc1 9.92%, COc1cccc(-c2nnc(Nc3nc4ccc(OC)cc4s3)o2)c1 1.25%, Cc1c(CCNC(=O)Cc2ccc(F)cc2)sc2nc(-c3ccc(F)cc3)nn12 -5.72%, COc1ccc(CNC(=O)C(C)n2nc(C)c3c(C)n(-c4ccccc4)nc3c2=O)c(OC)c1 (stereo not given) -3.65%, Cc1ccc(NC(=O)CSc2ccc(-c3cccs3)nn2)cc1Cl 6.83%, Ic1ccc(Nc2nc(NCCN3CCOCC3)nc(N3CCOCC3)n2)cc1 1.03%, COc1ccc(OC(=O)c2nc(SCc3ccccc3C)ncc2Cl)cc1 10.8%, COc1ccccc1CNc1ccc(-c2nc(-c3cccnc3)no2)cc1[N+](=O)[O-] -4.58%, CCCn1c(-c2cccc(Br)c2)nc2ccccc21 -3.37%, O=C(Nc1ccc(F)cc1F)c1ccc(-n2cnnc2)cc1 -4.99%, O=C(Cc1ccccc1)Nc1ccc2oc(-c3cccnc3)nc2c1 -9.51% [at 78.4 µM], COc1ccccc1NC(=O)CSC1=Nc2ccccc2C2=NC(CC(=O)NCc3ccccc3)C(=O)N12 (stereo not given) 4.1%, CC(C)=CCC/C(C)=C/C=O -2.39% [at 78.4 µM], CC(=O)Nc1sc2c(c1-c1ccc(Cl)cc1)CCNC2 3.64%, CC1OC(OCC2OC(Oc3cc(O)c4c(c3)OC(c3ccc(O)cc3)CC4=O)C(O)C(O)C2O)C(O)C(O)C1O (stereo not given) -4.14%, CC(=O)Nc1oc(-c2cccc3ccccc23)nc1C#N 59.2%, CCc1ccc(S(=O)(=O)c2nnn3c2nc(N2CCOCC2)c2sccc23)cc1 0.839%, Cc1cc(-c2ccccc2)n2nc(-c3ccc(Cl)cc3)cc2n1 -0.184%, COc1ccc(N2CC(NC(=O)COc3ccccc3)CC2=O)cc1OC (stereo not given) -4.62%, Cc1c(C(=O)N(C)C)sc2c1c(=O)n(-c1ccc(Cl)cc1)c(=O)n2Cc1ccccc1F -4.76%, CC(C)CN(CCNC(=O)c1cn(C)c2ccc(S(=O)(=O)N3CCOCC3)cc2c1=O)CC(C)C 10.8%, Cc1ccccc1CNC(=O)C(C)N(c1ccccc1)S(C)(=O)=O (stereo not given) 4.48%, COc1ccc(-c2c3c(=O)n(C)c(=O)n(C)c3c3n2-c2ccccc2NC3c2ccccc2OC)cc1 (stereo not given) -5.6%, COc1ccc(Cn2c(CNS(=O)(=O)c3ccc(Cl)s3)nc3cccnc32)cc1 3.97%, CN(C)[C@@H]1C(=O)C(C(=O)NCN2CCCC2)C(=O)[C@@]2(O)C(=O)C3C(=O)c4c(O)cccc4[C@@](C)(O)[C@H]3C[C@@H]12 (stereo not given in full) -3.07%

Potency, active:
CCCc1nn2cc(-c3ccc(C)c(C)c3)nc2s1 770 nM
